Screening results as filed in PubChem.
Shown are actives, neighbours in structure and some others; about 19% of the full set was active somewhere.
Shiga toxin inh: A qHTS for Small Molecule Inhibitors of Shiga Toxin | Vero cells, Shiga toxin protein synthesis inhibition reporter | inhibition, % at 38.7 µM | 9.2% of 290,000 active | AID 2315, 2010; in the data active means inhibition mostly above about 28%, no sharp cut-off; inactive means mostly below about 43%; further: 0% is about no effect
Pf growth 48h: Primary qHTS for delayed death inhibitors of the malarial parasite plastid, 48 hour incubation; P. falciparum luciferase growth in erythrocytes, 48 h; Potency, µM (series often up to 28.7 µM), for inactives: at the top dose activity change, negative = inhibition, actives largely listed as inhibitors; 5.9% of 310,000 active; AID 504832, 2011; further: potency means the concentration at half of the fitted maximal effect; on the % scale 0 is the no-effect control and ±100 the full control effect
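Luminescence readout; reporter = integrated firefly luciferase in P. falciparum. RBC culture at 2% hematocrit, 0.1% parasitemia final, 37 C/5% CO2; decreased signal taken as growth inhibition.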
Pf growth 96h: Primary qHTS for delayed death inhibitors of the malarial parasite plastid, 96 hour incubation | P. falciparum luciferase reporter growth, 96 h | AID 504834, 2011 | 6.9% of 320,000 active | Potency, µM (doses to about 28.7 µM), for the others: at the top dose activity change, negative = inhibition, most hits filed as inhibitors; further: potency means the concentration at half of the fitted maximal effect; on the % scale 0 is the no-effect control and ±100 the full control effect
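Two-generation exposure (96 h) targets delayed-death phenotype. Reporter parasites carrying integrated firefly luciferase, in red cells at 2% hematocrit and 0.05% parasitemia final, kept at 37 C, 5% CO2; luminescence loss indicates inhibition.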
Cycloheximide cs: Cycloheximide Counterscreen for Small Molecule Inhibitors of Shiga Toxin; cell reporter, cycloheximide protein synthesis inhibition counterscreen; 12% of 300,000 active; max response, %; in the data active means max response mostly above about 13%, no sharp cut-off; inactive means mostly below about 14%; further: read at 38.3 µM for the half of the compounds with a filed dose; 0% is about no effect
LASV entry inh: qHTS for Inhibitors of binding or entry into cells for Lassa Virus; Lassa virus pseudotype entry inhibition, cell reporter; Potency, µM (series often up to 37.9 µM), for inactives: top-dose activity change, negative = inhibition, most hits filed as inhibitors; 1.2% of 300,000 active; AID 540256, 2011; calls by dose curve; tested in HEK293 cells; further: potency means the concentration at half of the fitted maximal effect; on the % scale 0 is the no-effect control and ±100 the full control effect; nearly all actives have a fitted effect of over 50% in size
MARV entry inh: qHTS for inhibitors of binding or entry into cells for Marburg Virus; Marburg virus pseudotyped entry inhibition, cell reporter; Potency, µM (doses to about 37.8 µM), inactives show top-dose activity change, negative = inhibition, usual class: inhibitors; 1.8% of 300,000 active; AID 540276, 2011; calls by dose curve; tested in HEK293 cells; further: potency means the concentration at half of the fitted maximal effect; on the % scale 0 is the no-effect control and ±100 the full control effect
Starred values were filed as active, the others as inactive; i = inactive; ? = inconclusive; nt = no result given; [ ] = dose if it differs, or a comment. Unless noted, the call rests on the fitted dose curve; in most records, active means well fitted inhibition curve with a large enough effect; inconclusive means small, poorly fitted or top-dose-only effect, or another doubt; inactive means no such curve, though single readings can be large or run the other way.

SMILES	Shiga toxin inh	Pf growth 48h	Pf growth 96h	Cycloheximide cs	LASV entry inh	MARV entry inh
C=CCc1ccc(OCc2ccc(C(=O)Nc3ccc(NC(C)=O)cc3)o2)c(OC)c1	136*	-11%[0.00184 µM]	?	47*	?	?
Nc1cc(=O)[nH]c(SCC(=O)Nc2cc(Cl)ccc2Cl)n1	8	-5%	85%	7	8%[46.1 µM]	3%[46.1 µM]
CC1Cn2c(nnc2C23CC4CC(CC(C4)C2)C3)S1 (stereo not given)	12	?	nt	-3	-7%	1%
O=C(c1cccs1)N(Cc1ccco1)Cc1cc2ccccc2[nH]c1=O	4	?	-29%	-3	10%	-2%
CCN(CC)CCCNC(=O)C(C)n1nc(C)n2c(cc3occc32)c1=O (stereo not given)	nt	nt	nt	nt	11%[46.1 µM]	-6%[46.1 µM]
Cn1cc(C(=O)c2ccccc2)cc1-c1nc2ccccc2n1C	31	-29%	?	13*	-15%	?
O=C1CC2C(CC(OC(=O)c3ccc(-c4ccccc4)cc3)C2CO)O1 (stereo not given)	49*	132%	nt	30*	13%	-29%
O=C(Cn1c(=O)oc2ccccc21)Nc1ccc2c(c1)OCCO2	13	24%	nt	18*	15%	11%
Cc1cc(N2CCCC2)ccc1/C=C1\NC(=S)N(C)C1=O	28	82%	0%	21*	?	?
Cc1nnc(NN)n(N)c1=O	-1	-80%	?	1	14%[46.1 µM]	-2%[46.1 µM]
Cc1sc2nc(CN3CCCC3)nc(N3CCC(C(N)=O)CC3)c2c1C	12	nt	9.3µM*	-4	?	-11%[46.1 µM]
CN(C(=O)CCCOc1ccc2[nH]c(=O)ccc2c1)C1CCCCC1	nt	?	0.6µM*	nt	?	11%
O=C(Cc1ccc(Cl)cc1)Nc1ccc(N2CCCC2)cc1	6	16%	nt	5	17%	18%
CCC(=O)Nc1ccc(-c2nnc(SCC(=O)NCC3CCCO3)n2C)cc1 (stereo not given)	-12	-13%	-10%	-7	-13%	-7%
CC(C)(C)NC(=O)C(c1ccncc1)N(C(=O)Cn1nnc(-c2ccc(F)cc2)n1)c1cccc(F)c1 (stereo not given)	56	?	0%	29*	18%	?
CCn1ncc(C2=NOC(C(=O)Nc3ccc(C)cc3)C2)c1C (stereo not given)	-15	9%	nt	1	-12%	-1%
COC(=O)[C@@]1(Cc2ccc(F)cc2)[C@H]2c3cc(C(=O)N4CCCC4)n(CCO)c3C[C@H]2CN1C(=O)c1ccccc1	-15	3.7µM*	6.6µM*	-5	-16%	-4%
COc1ccc(C(CNC(=O)COc2cccc(C(F)(F)F)c2)N2CCCC2)cc1 (stereo not given)	nt	10µM*	12µM*	nt	nt	nt
CC1c2cc3c(cc2CCN1S(=O)(=O)c1ccccc1)OCCCO3 (stereo not given)	-5	9%	-11%	6	-11%[46.1 µM]	-18%[46.1 µM]
COC(=O)CCCCCCCCCC[N+]1(C)CCCCC1	-2	3.7µM*	52%	-3	1%	-20%
COCCN(CCOC)C(=O)CN1C(=O)NC(Cc2c[nH]c3ccccc23)C1=O (stereo not given)	-17	12%	27%	-8	nt	9%[46.1 µM]
CCN(Cc1cccc(F)c1)C(=O)c1ccc2ccccc2n1	62	18%	6%	40*	4%	-3%[46.1 µM]
COc1ccc2sc(NC(C)=O)nc2c1	64*	170%	?	34*	?	?
O=C(CC1CCCC1)Nc1ccc(Br)cc1	76*	106%	103%	32*	?	?
N/C(=N\c1nc2c(c(=O)[nH]1)CCCC2)Nc1ccc(Oc2ccccc2)cc1	-8	?	8.3µM*	-5	-9%	-21%
SMILES	Shiga toxin inh	Pf growth 48h	Pf growth 96h	Cycloheximide cs	LASV entry inh	MARV entry inh
COC(=O)NNC(=S)NCc1ccc(C)cc1	-13	10%	?	-6	4%	15%
CCCC(=O)Nc1cc(=O)[nH]c2ncnn12	-6	9%	-1%[5.75 µM]	-5	26%	?
O=C(NCc1ccco1)c1ccc(Cn2c(=S)[nH]c3ccccc3c2=O)cc1	4	?	?	2	5%	-21%[46.1 µM]
CCOC(=O)COc1nc(-c2ccc(C)cc2)cc(-c2ccco2)c1C#N	16	-2%	4%	6	nt	nt
CN(C(=O)CSc1nc(C2CCCC2)nc2c1c(=O)n(C)c(=O)n2C)c1ccccc1	nt	nt	nt	nt	-27%[46.1 µM]	nt
CSc1cccc(NC(=O)CN2C(=O)COc3ccc(Cl)cc32)c1	nt	nt	nt	nt	-23%[46.1 µM]	-3%[46.1 µM]
Cc1ccc(Cn2ccc(NC(=O)c3cc(-c4ccc(Br)cc4)on3)n2)cc1	-10	71%	?	-1	-2%	3%
Cc1ccc(OCC(=O)Nc2ccncc2)c(C)c1	23	31%	-5%	20*	nt	nt
Cc1ccc(C(=O)/C=C/Nc2ccccn2)cc1	nt	nt	nt	nt	0.63µM*	?
O=C(Cc1cccs1)N1CCN(S(=O)(=O)c2ccc(F)cc2)CC1	-14	15%	?	-10	23%[46.1 µM]	12%
CCCCC(C(=O)NC1CCCC1)N(Cc1ccco1)C(=O)Cn1nnc(-c2ccc(F)cc2)n1 (stereo not given)	9	nt	12µM*	-2	?	?
CCc1ccc(NC(=O)c2cccc(C(=O)Nc3ccc(CC)cc3)n2)cc1	42	?	?	13	-16%	-17%
Cc1cc(N2CCC(C)CC2)nc2ccc(N3C(=O)CCC3=O)cc12	14	49%	24%	18*	?	19%
COc1cccc(CC(NC(C)=O)C(=O)NC2CCN(S(=O)(=O)c3ccc(NC(C)=O)cc3)CC2)c1 (stereo not given)	-8	-23%	-2%	-1	15%	-2%[46.1 µM]
COC(=O)C(C)n1cnc2c(cnn2-c2ccc(Cl)cc2)c1=O (stereo not given)	69*	28%	nt	54*	-9%	-5%
O=C(NN=C1CCCCCC1)c1cccs1	92*	6%	?	61*	6%[46.1 µM]	10%[46.1 µM]
O=C(N/N=C/C1CC2CCC1C2)C1CC1 (stereo not given)	-16	25%	34%	7	nt	nt
Cc1cc(C(=O)Nc2ccc(Nc3ccccc3)cc2)ccc1[N+](=O)[O-]	nt	-26%	12µM*	20*	2%	0%
CCCn1nnc(NC(=O)COc2ccccc2Cl)n1	62*	17%	nt	24*	8%	28%
CC(C)=CCN1CCN(Cc2cnc(-c3ccccc3)s2)CC1CCO (stereo not given)	-10	?	-15%	-2	nt	nt
COc1ccc(NC(=O)c2ccc(NC(=O)CCS(=O)(=O)c3cccs3)cc2)cc1	15	-24%	?	0	-3%[46.1 µM]	?
NC(=O)c1nc(C2CCCCC2)nc2c1[nH]c(=O)n2-c1ccc(F)cc1	29	nt	1%	-4	nt	nt
O=C(Nc1ccncc1)Nc1ccc(Cl)cc1Cl	21	1.7µM*	-4%	7	?	-18%[46.1 µM]
